Reference: PubChem BioAssay (NCATS)
Results filed as inconclusive are left out. Calls of active or inactive are those of the source. Calls come from the whole dose curve; as a rule, active = well fitted curve in the direction sought with a large enough effect; inconclusive = small, poorly fitted or top-dose-only effect, or another doubt; inactive = no such curve, though single readings can be large; an effect the other way counts as inactive or inconclusive.

Columns and labels:
[1] = molecular target: Glutathione peroxidase 1 (Homo sapiens) (UniProt P07203); assay: Primary qHTS Assay for Inhibitors of Recombinant Selenoprotein Glutathione Peroxidase 1 (GPX1) (AID 1845191); note: nearly all actives have a fitted effect of over 65% in size; for activity, negative = inhibition: % is set by controls: 0 for no effect and ±100 for the full control effect
Chain of Glutathione peroxidase 1 (Homo sapiens) (P07203 whole entry, looked up): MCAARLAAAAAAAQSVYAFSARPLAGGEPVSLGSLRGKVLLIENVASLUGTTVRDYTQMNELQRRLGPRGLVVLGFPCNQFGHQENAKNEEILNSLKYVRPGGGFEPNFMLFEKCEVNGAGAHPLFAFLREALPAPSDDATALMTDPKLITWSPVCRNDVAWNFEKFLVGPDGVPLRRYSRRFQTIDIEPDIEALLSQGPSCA
Outline: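 GPX1 10 nM, GR 100 nM, GSH 1 mM, NADPH 0.5 mM, CHP 0.5 mM (final). 30-min cpd preincubation, RT. Ex340/Em450 read t=0, t=15 min.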

[2] = molecular target: Phospholipid hydroperoxide glutathione peroxidase GPX4 (Homo sapiens) (UniProt P36969); assay: Primary qHTS Assay for Inhibitors of Recombinant Selenoprotein Glutathione Peroxidase 4 (GPX4) (AID 1845192); note: nearly all actives have a fitted effect of over 65% in size; for activity change, negative = inhibition: series mostly up to about 50 µM; % is set by controls: 0 for no effect and ±100 for the full control effect
Chain of Phospholipid hydroperoxide glutathione peroxidase GPX4 (Homo sapiens) (P36969 whole entry, looked up): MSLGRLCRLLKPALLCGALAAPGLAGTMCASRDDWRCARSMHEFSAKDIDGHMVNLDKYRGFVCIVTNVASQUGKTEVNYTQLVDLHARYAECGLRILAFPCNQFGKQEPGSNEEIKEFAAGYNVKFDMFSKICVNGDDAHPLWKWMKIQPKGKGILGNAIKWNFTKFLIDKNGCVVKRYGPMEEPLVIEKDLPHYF
Outline: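 qHTS, GR-coupled: GPX4 200 nM + cpd 30 min RT → GSH 1 mM, NADPH 0.5 mM, GR 100 nM → CHP 0.5 mM start; fluor 340/450 at t0 and t15 min; no-enzyme wells as control.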

[3] = molecular target: Luciferin 4-monooxygenase (Photinus pyralis) (UniProt P08659); assay: Primary firefly luciferase (FLuc) qHTS assay for identification of artifact compounds. (AID 1845220); note: nearly all actives have a fitted effect of over 60% in size; note: potency is the fitted concentration of half-maximal effect;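 for activity change, negative = inhibition: series mostly up to about 54 µM; plate controls were DMSO vehicle for no effect and no enzyme for full effect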
Outline: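 In this counter-screen for luciferase artifacts, test compounds met substrate (10 uM each luciferin and ATP) before 10 nM enzyme started the reaction. Light output was measured 5 min later.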

[4] = Primary fluorescence-based thiol-reactive (MSTI) qHTS assay for identification of artifact compounds. (AID 1845221);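 note: series mostly up to about 54 µM; thiol-reactive compounds lower the probe fluorescence signal; nearly all actives have a fitted effect of over 65% in size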
Outline: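 Thiol-reactive compounds detected by quenching of 4 uM MSTI fluorescence (525/598 nm) after 1 h room-temperature dark incubation in PBS pH 7.4, 2% DMSO. qHTS titration; percent inhibition Hill-fitted against Acetyl-MSTI/MSTI controls.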

[5] = system: Nanoluciferase (engineered Oplophorus gracilirostris luciferase); assay: Primary Nanoluciferase (NLuc) qHTS assay for identification of artifact compounds. (AID 1845222);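 note: NLuc secreted into diluted conditioned medium of S16 cells; series mostly up to about 54 µM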
Outline: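 Using secreted nanoluciferase in S16 culture medium (0.22 um filtered, 1:55 dilution), compounds were preincubated 15 min at RT. Signal was generated with Nano-Glo reagent (1:100) over 5 min.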

[6] = Primary redox qHTS assay for identification of artifact compounds. (AID 1845223);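 note: 0% = DMSO and 100% = reference compound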
Outline: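 Redox-cycling detection via DTT (250 uM final) oxidation coupled to Amplex Red (25 uM)/HRP (250 mU/mL) in HBSS. 15 min preincubation plus 30 min after DTT, room temperature. Ex/Em 525/598 nm; 4-parameter Hill fit against DMSO and 10 uM DA3003.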

CC1(C)CC[C@]23CO[C@@]4(CCC5[C@@]6(C)CC[C@H](O[C@@H]7OC[C@H](O[C@@H]8O[C@H](CO)[C@@H](O)[C@H](O)[C@H]8O[C@@H]8OC[C@@H](O)[C@H](O)[C@H]8O)[C@H](O)[C@H]7O)[C@@](C)(CO)C6CC[C@@]5(C)[C@]4(C)CC2=O)[C@@H]3C1 (some centres undefined)
inactive: Potency [1] | Potency [2] | outcome [3] inactive [at 11.6 µM] | activity change, negative = thiol reactive [4] 249% [at 11.5 µM] | activity, negative = inhibition [5] 3.95% [at 11.6 µM] | redox activity (% of DA3003) [6] -0.913% [at 11.5 µM]

CC(C)=C1C[C@@]2(C)C(=CC1=O)CC[C@@H](OC(=O)/C(C)=C/CO)[C@@H]2C
inactive: Potency [1] | Potency [2] | Potency [3] | Potency [4] | Potency [5] | Potency [6]

COC(=O)C1=CO[C@@H](O[C@@H]2O[C@H](CO)[C@@H](O)[C@H](O)[C@H]2O)[C@H]2[C@@H]1C=C[C@]21C=C([C@H](C)OC(=O)/C=C/c2ccc(O)cc2)C(=O)O1
inactive: Potency [1] | Potency [2] | Potency [3] | Potency [4] | Potency [5] | Potency [6]

COc1ccc(C[C@H]2COC(=O)[C@@H]2Cc2ccc(O[C@@H]3O[C@H](CO)[C@@H](O)[C@H](O)[C@H]3O)c(OC)c2)cc1OC
inactive: Potency [1] | Potency [2] | Potency [3] | Potency [4] | Potency [5] | Potency [6]

COc1cccc(OCCCN)c1-c1cc(Nc2cnc(C#N)cn2)n[nH]1
inactive: Potency [1] | Potency [2] | Potency [3] | Potency [4] | Potency [5] | Potency [6]

C=C1C(=O)OC2/C=C(\COC(C)=O)CC/C=C(\C=O)CC(OC(=O)CC(C)C)C12 (centres undefined)
inactive: Potency [1] | Potency [2] | Potency [3] | Potency [4] | Potency [5] | Potency [6]

COc1cc(/C=C/C(=O)NCCn2c(C(F)(F)F)cc3ccccc32)cc(OC)c1OC
inactive: Potency [1] | Potency [2] | Potency [3] | Potency [4] | Potency [5] | Potency [6]

C=C[C@]1(C)C[C@H](O)[C@H]2C(=C)C(=O)O[C@@H]2[C@H]1C(=C)CO
inactive: Potency [1] | Potency [2] | Potency [3] | Potency [4] | Potency [5] | Potency [6]

COc1ccc(C2(N(C)C(=O)c3ccc(NC(=O)c4ccco4)cc3)CCOCC2)cc1
inactive: Potency [1] | Potency [2] | Potency [3] | Potency [4] | Potency [5] | Potency [6]

O=C(NCCN1CCC(n2c(=O)[nH]c3ccccc32)CC1)c1ccc2ccccc2c1
inactive: Potency [1] | Potency [2] | Potency [3] | Potency [4] | Potency [5] | Potency [6]

Cn1c(=O)c2c(ncn2Cc2ccc(C(C)(C)C)cc2)n(C)c1=O
inactive: Potency [1] | Potency [2] | Potency [3] | Potency [4] | Potency [5] | Potency [6]

C=C1C(=O)O[C@@H]2[C@H]3C(C)=CC(=O)C3=C(C)CC[C@@H]12
inactive: Potency [1] | Potency [2] | Potency [3] | Potency [4] | Potency [5] | Potency [6]

C=C1CC2OC(=O)C(=C)C2C(OC(=O)/C(C)=C\C)CC2(C)OC1=CC2=O (centres undefined)
inactive: Potency [1] | Potency [2] | Potency [3] | Potency [4] | Potency [5] | Potency [6]

O=C(Nc1cccc(C(F)(F)F)c1)Nc1ccc(Br)cc1-c1nn[nH]n1
inactive: Potency [1] | Potency [2] | Potency [3] | Potency [4] | Potency [5] | Potency [6]

COC(=O)CC(O)CC(O)/C=C/c1c(C)ccc2c1C(OC(C)=O)CC(C)C2 (centres undefined)
inactive: Potency [1] | Potency [2] | Potency [3] | Potency [4] | Potency [5] | Potency [6]

Cc1nc2ccc(-n3ncc(C(=O)c4cc5ccccc5[nH]4)c3N)cc2[nH]1
active: Potency [3] 3.38 µM
inactive: Potency [1] | Potency [2] | Potency [4] | Potency [5] | Potency [6]

COc1ccc(S(=O)(=O)Nc2c(C)cc(C)cc2C)cc1
inactive: Potency [1] | Potency [2] | Potency [3] | Potency [4] | Potency [5] | Potency [6]

C=C1C(=O)O[C@@H]2[C@H]1CC[C@H](C)[C@]1(CCC(=O)O1)C2(C)O (some centres undefined)
inactive: Potency [1] | Potency [2] | Potency [3] | Potency [4] | Potency [5] | Potency [6]

CS/C=C/C(=O)O[C@@H]1CCC2=CC(=O)C(=C(C)C)C[C@]2(C)[C@H]1C
inactive: Potency [1] | Potency [2] | Potency [3] | Potency [4] | Potency [5] | Potency [6]

Fc1ccc(-c2nc(-c3ccccc3F)[nH]c2-c2ccncc2)cc1
inactive: Potency [1] | Potency [2] | Potency [3] | Potency [4] | Potency [5] | Potency [6]

C[C@@H]1O[C@@H](O[C@H]2[C@H](OC(=O)[C@]34CCC(C)(C)C[C@H]3C3=CCC5[C@@]6(C)C[C@H](O)[C@H](O[C@@H]7O[C@H](CO)[C@@H](O)[C@H](O)[C@H]7O)[C@](CO)(C(=O)O)C6CC[C@@]5(C)[C@]3(C)C[C@H]4O)OC[C@H](O)[C@@H]2O)[C@H](O)[C@H](O)[C@H]1O[C@@H]1OC[C@@H](O)[C@H](O[C@@H]2OC[C@](O)(CO)[C@H]2O)[C@H]1O (some centres undefined)
inactive: outcome [1] inactive [at 9.52 µM] | activity change, negative = inhibition [2] -2.46% [at 9.73 µM] | activity change, negative = inhibition [3] 1.03% [at 11.6 µM] | activity change, negative = thiol reactive [4] 423% [at 11.5 µM] | activity, negative = inhibition [5] 2.55% [at 11.6 µM] | redox activity (% of DA3003) [6] 8.49% [at 11.5 µM]

Fc1ccc(CN2CCC(Nc3ccc(C(F)(F)F)nn3)CC2)cc1F
inactive: Potency [1] | Potency [2] | Potency [3] | Potency [4] | Potency [5] | Potency [6]

COc1ccc(-c2csc(NC(=O)[C@H]3CCCCN3S(=O)(=O)c3ccc(C)cc3)n2)cc1
inactive: Potency [1] | Potency [2] | Potency [3] | Potency [4] | Potency [5] | Potency [6]

CC1(C)C2CCC(CO[C@@H]3O[C@H](CO[C@@H]4OC[C@](O)(CO)[C@H]4O)[C@@H](O)[C@H](O)[C@H]3O)C1C2 (some centres undefined)
inactive: Potency [1] | Potency [2] | Potency [3] | Potency [4] | Potency [5] | Potency [6]
